In the library only some 7.5% were active in any assay of this set; here they are far more common.
TSHR antagonist: Antagonists of the Thyroid Stimulating Hormone Receptor: HTS campaign; 330,000 compounds, 0.2% hits; Thyrotropin receptor (Homo sapiens), P16473; TSHR-expressing cells, TSH-stimulated cAMP HTRF, 2 h; active compounds read low; activity change, negative = inhibition, % at 11.5 µM;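 active = activity change below a set negative limit, meaning inhibition stronger than a set level, cut at about -70% in these data; inconclusive = activity change between two set negative limits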
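Freshly harvested TSHR cells receive pin-tooled compound, then EC80 TSH at 4nM final. After 2 hours at 37 deg C, antibody in lysis buffer and cAMP-d2 are added; 30 minutes at ambient temperature precede the HTRF read.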
VP16 counter: VP16 counterscreen qHTS for inhibitors of ROR gamma transcriptional activity; Drosophila S2 Gal4-VP16 UAS-luciferase, luminescence, 20 h; Potency, µM (highest dose often 53.6 µM), without a hit: at the top dose activity, negative = inhibition, usual class: inhibitors; 310,000 compounds, 3.5% hits;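 also: Gal4-VP16 expression switched on by copper sulfate through the metallothionein promoter; potency is read from the fitted curve at half-maximal effect; nearly all actives have a fitted effect of over 50% in size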
B2AR arrestin: qHTS assay of beta-arrestin-biased ligands of beta2-adrenergic receptor; 330,000 compounds, 0.02% hits; Beta-2 adrenergic receptor (Homo sapiens), P07550; Potency, µM (doses to about 46.1 µM), for inactives: top-dose activation, hits mostly activators; beta-arrestin recruitment to beta2AR, cell-based reporter; AID 492947, 2010;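 also: potency is read from the fitted curve at half-maximal effect; 0% = DMSO controls and full agonism = EC100 isoproterenol or metaproterenol; nearly all actives have a fitted effect of over 65% in size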
Target sequence (P07550 whole entry, looked up): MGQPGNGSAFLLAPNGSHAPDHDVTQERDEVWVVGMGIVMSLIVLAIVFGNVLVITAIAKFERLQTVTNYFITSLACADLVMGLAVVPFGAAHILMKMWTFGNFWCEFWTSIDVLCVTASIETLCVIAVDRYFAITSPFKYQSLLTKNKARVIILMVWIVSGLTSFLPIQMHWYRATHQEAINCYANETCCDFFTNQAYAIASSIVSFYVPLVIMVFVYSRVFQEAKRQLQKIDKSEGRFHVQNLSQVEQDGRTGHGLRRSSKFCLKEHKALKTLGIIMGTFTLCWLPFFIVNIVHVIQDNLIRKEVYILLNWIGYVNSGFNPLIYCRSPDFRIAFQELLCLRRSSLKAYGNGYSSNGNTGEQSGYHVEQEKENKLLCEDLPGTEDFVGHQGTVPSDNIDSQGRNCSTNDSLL
ELG1 DNA repair: qHTS screen for small molecules that inhibit ELG1-dependent DNA repair in human embryonic kidney (HEK293T) cells expressing luciferase-tagged ELG1; Potency, µM (series often up to 46.1 µM), without a hit: at the highest dose activity change, negative = inhibition, hits mostly inhibitors; 330,000 compounds, 2.3% hits; HEK293T ELG1-luciferase reporter, luminescence, 16 h; DNA damage induced by 5-fluorouridine; also: potency is read from the fitted curve at half-maximal effect; nearly all actives have a fitted effect of over 55% in size
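In this reporter screen, reduction of luminescence relative to DMSO vehicle indicated activity. Compounds and 5-fluorouridine were added together to 2,000 cells per well, incubated for 16 hr at 37 °C, then developed with ONE-Glo.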
RORg inh: qHTS for inhibitors of ROR gamma transcriptional activity; Nuclear receptor ROR-gamma (Mus musculus), P51450; Drosophila S2 Gal4-RORgamma UAS-luciferase reporter, 20 h; Potency, µM (highest dose often 53.6 µM), without a hit: at the highest dose activity change, negative = inhibition, most hits filed as inhibitors; 310,000 compounds, 5.4% hits; AID 2551, 2010; also: potency is read from the fitted curve at half-maximal effect; nearly all actives have a fitted effect of over 60% in size
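Schneider cells (Drosophila), stable Gal4 DBD–ROR gamma + UAS-luc; 1 hr cmpd preincubation; Cu2+ induction 700 uM final; 20 hr ambient; luminescence.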
Numbers without * were called inactive; ? = inconclusive; / = no result given; [ ] = remark or other dose. Unless noted, calls follow the shape of the dose curve; as a rule, active = well fitted curve in the direction sought with a large enough effect; inconclusive = small, poorly fitted or top-dose-only effect, or another doubt; inactive = no such curve, though single readings can be large; an effect the other way counts as inactive or inconclusive. Unless noted, % is scaled to controls: 0 for no effect and ±100 for the full control effect.

SMILES	TSHR antagonist	VP16 counter	B2AR arrestin	ELG1 DNA repair	RORg inh
c1ccc(-c2nnc(NC3=NCCC3)o2)cc1	4	0%[10 µM]	0%	?	7.1µM*
COc1ccccc1NS(=O)(=O)c1ccc(NC(=O)N2CCCCC2)cc1	28	-3%	0%	-2%	8%
CCOC(=O)c1ccc(C(=O)OCC)c(NC(=S)Nc2ccc([N+](=O)[O-])cc2OC)c1	0	2.8µM*	-1%	?	2.2µM*
Cc1ccsc1/C=N/Nc1nc(=O)[nH]nc1C	0	10µM*	0%	?	5.6µM*
CC(C)(CO)[C@H](O)C(=O)NCCCO	/	-6%[17 µM]	/	/	12%[16.9 µM]
CCOc1cccc(C(=O)NC(=S)Nc2cccc(NC(=O)c3ccccc3Cl)c2)c1	18	0.63µM*	1%	8.2µM*	-40%[10 µM]
COc1ccc(S(=O)(=O)Nc2ccccc2OC)cc1NC(=O)CC1CC2CCC1C2 (centres undefined)	-5	-5%	1%	?	-3%
COc1ccc(C(=O)NC(=S)N2CCCCC2)cc1[N+](=O)[O-]	2	1.3µM*	0%	-8%	0.89µM*
Cc1cccc(C(=O)NC(=S)Nc2ccc(S(=O)(=O)N(C)c3ccccc3)cc2)c1	-19	?	0%	?	11µM*
CSCCC(NC(=O)c1ccccc1Cl)C(=O)OCC(=O)N1CCCC1=O (centres undefined)	18	/	0%	?	/
CCN(C(=S)NCc1ccccc1)c1ccccc1	1	-8%	0%	?	14µM*
CCC1Oc2ccc(C)cc2N(CC(=O)N(Cc2cccnc2)Cc2ccc(C)o2)C1=O (centres undefined)	-12	?	0%	-29%	14µM*
COC(=O)C/C=C1\c2ccccc2C(OC)C1C (centres undefined)	/	-1%[10 µM]	/	/	-3%[10 µM]
COc1cccc(C(=O)N2N=C(c3cccc(OC)c3)CC2(O)C(F)(F)F)c1 (centres undefined)	4	-18%	0%	9%	11µM*
COCc1ccc(CN2CCc3c([nH]c4ccccc34)C2C(C)(C)C)o1 (centres undefined)	-7	?	0%	?	11µM*
O=C(CCCN1C(=O)C(c2ccccc2)Oc2cccnc21)Nc1ccccc1Cl (centres undefined)	-3	-4%	-1%	-2%	-3%
COc1ccc(COC(=O)N/N=C2/C[C@@H](O)[C@@H](O)[C@@H]3[C@@H]4C(=O)N(C[C@@H]5CCCO5)C(=O)[C@H]4CC[C@@H]23)cc1	/	-2%[10 µM]	/	/	-2%[10 µM]
Cc1cccn2cc(CSc3nnc(Nc4ccc(C(C)C)cc4)s3)nc12	-5	?	0%	-15%	?
CCn1c(COc2c(C)cccc2C)nnc1SCC(=O)N1CCN(c2ccccc2)CC1	-13	-4%	-2%	?	15%
Cc1ccc(S(=O)(=O)NNC(=S)NCCc2ccccc2)cc1	25	?	-1%	-1%	11µM*
COc1ccccc1NC(=S)NCC1CCCCC1	-3	13µM*	-1%	7%	4.5µM*
COCCn1c(=O)c(-c2ccccc2)nc2cnc(Nc3ccccc3)nc21	/	2%	/	/	-2%
CCOC(=O)NC(=S)Nc1ccc(C(C)(C)C)cc1	10	10µM*	?	?	2µM*
CC(C)(C)OC(=O)CNC(=O)c1nc[nH]c1C(=O)NCc1ccccc1	0	?	0%	-22%	7.1µM*
NCCc1cnc(-c2cccc(C(F)(F)F)c2)[nH]1	/	5%	/	/	2%
SMILES	TSHR antagonist	VP16 counter	B2AR arrestin	ELG1 DNA repair	RORg inh
CC(C)CN(C(=O)c1ccc(N2CCCC2=O)cc1)c1c(N)n(Cc2ccccc2)c(=O)[nH]c1=O	-15	/	0%	15%	/
CC(C)(C)c1ccc(-c2n[nH]c(=S)n2CC2CCCO2)cc1 (centres undefined)	-1	10µM*	0%	?	2.8µM*
CCCCCCCCCCCCCCCC(N)=O	/	-1%	/	/	0%
COc1ccccc1C(=O)N(CCC1CCCN1C)c1nc2ccccc2s1 (centres undefined)	8	?	0%	?	7.1µM*
COc1ccc(NC(=S)Nc2ccc3nc(C)c(C)nc3c2)cc1	-8	-3%	-1%	-6%	11µM*
COc1ccc(Nc2nc(CN3CCOCC3)nc3sc4c(c23)CCC(C)C4)cc1OC (centres undefined)	-3	-8%	0%	6.5µM*	-4%
COc1ccc(OCc2nc3ccc(S(=O)(=O)Nc4ccccc4Cl)cc3[nH]2)cc1	27	-10%	2%	-21%	?
Cc1ccc2nc(NC(=O)c3ccc(-c4nc5ccccc5s4)s3)sc2c1	4	6%	-1%	?	7.9µM*
CN(CCc1ccc(Cl)c(Cl)c1)C[C@@H](O)COc1ccc(NS(C)(=O)=O)cc1	/	2%	/	/	-13%
O=c1cc(-c2ccccc2)oc2cc(O[C@@H]3O[C@H](CO)[C@@H](O)[C@H](O)[C@H]3O)c(O)c(O)c12	/	-6%	/	/	-4%
O=C(CSc1nc2ccccc2c(=O)n1-c1ccc(Cl)cc1)N/N=C/C=C/c1ccccc1[N+](=O)[O-]	36	11%	0%	?	-3%
COc1ccc(-n2nc(C(=O)NCC(=O)N3CCCCCC3)c3ccccc3c2=O)cc1OC	-5	-8%	0%	-2%	-28%
Cc1ccc2[nH]c(C(=O)N/N=C/c3ccccc3O)c(C)c2c1	-2	6.3µM*	0%	2.3µM*	1µM*
COc1ccc2nc(Nc3nc(CSc4nc5ccccc5[nH]4)cc(=O)[nH]3)nc(C)c2c1	-16	5µM*	-1%	5.8µM*	5.6µM*
CCN(C(N)=S)c1ccccc1	3	-14%	3%	6%	11µM*
Cc1cccc(NC(=S)NCCc2ccc3c(c2)OCCO3)c1C	-5	?	0%	?	4µM*
Cc1ccc(C)c(NC(=S)NCc2ccc3c(c2)OCO3)c1	-1	-6%[0.365 µM]	-1%	-3%	?
NC(=O)C1CCN(C(=O)c2ccc(NS(=O)(=O)c3ccc(F)c(F)c3)cc2)CC1	-3	/	0%	5%	/
CCNC(=S)NCc1ccc(OC)c(OC)c1	-10	-1%	0%	9%	-27%
COC(=O)c1cccc2c1-c1ccccc1/C2=N/O	11	?	-1%	?	14µM*
CCc1ccc(NC(=S)/N=C(\N)Nc2nc(C)c3cc(CC)ccc3n2)cc1	-6	7.1µM*	-1%	-29%	1.1µM*
CCC(=O)Nc1cccc(NC(=S)NC(=O)c2ccccc2)c1	5	-2%	0%	?	4%

Screening data (PubChem BioAssay)
